The list is not random: actives were taken first. Their share in the collection is about 3.5%.
Tau fluor cs: counter-screen for tau fibril formation inhibitors. Potency, µM (titrated, usually from 57.7 µM). actives 0.93% (n = 280,000). tau K18 P301L Alexa594 fluorescence, heparin fibrillization; note: nearly all actives have a fitted effect of over 55% in size
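Human K18 P301L tau (15 uM unlabeled plus 0.24 uM Alexa 594-labeled, final) in 100 mM sodium acetate pH 7 was mixed with compound and 20 uM heparin and incubated 6 hr at 37 C.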
TRb-SRC2 inh: TRbeta-SRC2 interaction inhibition; P10828; TRbeta-SRC2 peptide binding, fluorescence polarization; receptor liganded with 1 µM T3; Potency, µM (titrated, usually from 106 µM), most hits filed as inhibitors; actives 0.065% (n = 280,000); AID 1469; note: nearly all actives have a fitted effect of over 50% in size
Target sequence (P10828 whole entry, looked up): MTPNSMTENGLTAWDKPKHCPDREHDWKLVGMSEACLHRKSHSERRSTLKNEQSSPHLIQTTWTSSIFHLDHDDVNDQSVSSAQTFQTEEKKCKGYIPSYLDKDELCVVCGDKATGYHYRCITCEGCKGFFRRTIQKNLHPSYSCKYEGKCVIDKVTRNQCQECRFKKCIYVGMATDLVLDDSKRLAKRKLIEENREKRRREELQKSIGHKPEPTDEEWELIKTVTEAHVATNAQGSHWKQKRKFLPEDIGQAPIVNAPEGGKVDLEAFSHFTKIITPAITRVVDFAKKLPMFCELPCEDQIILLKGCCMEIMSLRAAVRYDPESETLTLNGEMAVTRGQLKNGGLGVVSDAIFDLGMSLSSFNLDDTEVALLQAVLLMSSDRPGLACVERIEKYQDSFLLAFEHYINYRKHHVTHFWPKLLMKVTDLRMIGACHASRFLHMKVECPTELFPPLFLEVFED
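Fluorescence polarization of 20 nM Texas Red SRC2 peptide with 0.6 uM human TRb ligand-binding domain, in Tris buffer with 1uM T3 and 5% DMSO. Incubated 5 hr ambient; normalized to unbound and bound controls.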
Tau FP inhib: inhibitors of human tau fibril formation; Potency, µM (highest dose often 57.7 µM), hits mostly inhibitors; AID 1468; P10636; actives 0.39% (n = 280,000); K18 P301L tau heparin fibrillization, Alexa594 FP, 6 h; note: nearly all actives have a fitted effect of over 55% in size
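Steps: dispense K18 P301L tau (15 uM plus 0.24 uM Alexa 594 tracer, final) in pH 7 sodium acetate; add compound; add heparin (20 uM final); incubate 6 hr, 37 C; add ThT (30 uM final); after 1 hr ambient, read FP.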
KDM4E inh: blocks human JMJD2E demethylase activity | Potency, µM (doses to about 57.1 µM), usual class: inhibitors | AID 2147 | B2RXH2 | actives 1.6% (n = 230,000) | JMJD2E catalytic domain, FDH-coupled NADH fluorescence (FDH is formaldehyde dehydrogenase); note: nearly all actives have a fitted effect of over 50% in size
Tau ThT inhib: inhibitors of human tau fibril formation, thioflavin T binding | P10636 | recombinant tau K18 P301L, heparin-induced fibrillization, ThT fluorescence | Potency, µM (highest dose often 57.4 µM), actives largely listed as inhibitors | actives 2.1% (n = 270,000) | AID 1460; note: nearly all actives have a fitted effect of over 55% in size
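ThT emission at 510 nm, taken 1 hr after adding 30 uM dye, quantifies aggregates formed when 20 uM heparin acts on human tau K18 P301L for 6 hr at 37 C.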
TR SRC2 fluor cs: alters Texas Red total fluorescence, flagging assay interference. Potency, µM (doses to about 106 µM). actives 0.29% (n = 280,000). TRb/SRC2 Texas Red total fluorescence interference; active = well fitted curve in either direction with a large enough effect; inconclusive = small, poorly fitted or top-dose-only effect
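Flags fluorescent or light-absorbing compounds by total fluorescence, S + 2P, at 555 nm excitation and 632 nm emission. Mixture: 20 nM Texas Red SRC2 peptide, 0.6 uM human TRb LBD, 1 uM T3, 5% DMSO; compound exposure 5 h at ambient temperature.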
Large screens that a line does not name were inactive; [ ] = remark or other dose. Unless noted, calls come from the whole dose curve; as a rule, active = well fitted curve in the direction sought with a large enough effect; inconclusive = small, poorly fitted or top-dose-only effect, or another doubt; inactive = no such curve, though single readings can be large; an effect the other way counts as inactive or inconclusive.

C=CCn1c(SCC(=O)NCC2CCCO2)nc2scc(-c3ccco3)c2c1=O (configuration not stated)	Tau ThT inhib inconclusive
COc1cc(/C=C(\C#N)c2nc(-c3cc4ccccc4oc3=O)cs2)ccc1O	Tau fluor cs inconclusive, Tau ThT inhib 3.5µM
CCOC(=O)C1(Cc2cccc(F)c2)CCN(C2CCOCC2)CC1	none
COc1cc(/C=N/NC(=O)Cc2csc(C)n2)ccc1OCC(C)C	none
Cc1ccccc1OCC(O)CN(CCO)Cc1ccccc1 (configuration not stated)	none
CCOc1ccc(Nc2cc(=O)oc3ccccc23)cc1	KDM4E inh inconclusive
CN1C(=O)Cc2cc(S(=O)(=O)CCC(=O)Nc3ccc(Cl)cc3)ccc21	none (no result: KDM4E inh)
CN(C)c1ccc(CNS(=O)(=O)c2ccc3[nH]c4c(c3c2)CCCCC4)cc1	Tau fluor cs inconclusive (no result: KDM4E inh)
CCN(CC)S(=O)(=O)c1ccc(NC(=O)NCc2noc3ccc(C)cc23)cc1	Tau fluor cs 13µM[quencher], Tau FP inhib 14µM (no result: KDM4E inh)
COc1ccc(N/N=C/c2c(C(=O)O)ccc3ccccc23)cc1	Tau fluor cs inconclusive, KDM4E inh 25.1µM, Tau ThT inhib inconclusive
CNc1ccccc1C(=O)OC	KDM4E inh 22µM
COc1ccc(C(=O)NCCn2cc(SCC(=O)Nc3ccc(F)cc3)c3ccccc32)cc1	Tau fluor cs 14.1µM[quencher], Tau FP inhib inconclusive, Tau ThT inhib inconclusive (no result: KDM4E inh)
CCN(CC)c1ccc(C2Nc3cccc4cccc(c34)N2)c(O)c1	Tau fluor cs 14.1µM[quencher], Tau ThT inhib 15.8µM
CN1CCN(C(=O)Cn2c(-c3cccs3)cc3cc(Cl)ccc32)CC1	TR SRC2 fluor cs 112µM[quencher] (no result: KDM4E inh)
COc1cccc(NC(=S)Nc2cccnc2)c1	none
CSCCC(NC(=O)c1cccc(C)c1)C(=O)O (configuration not stated)	none
CC(=O)N/C(=C\c1ccc(F)cc1)C(=O)NC(C(=O)O)C(C)C (configuration not stated)	none
C=CCc1cccc2cc(C(=O)NCc3ccc(C(=O)OCC)o3)c(=O)oc12	KDM4E inh inconclusive
COc1cccc([C@H]2Nc3ccc(S(=O)(=O)Nc4cc(C)ccc4C)cc3[C@H]3C=CC[C@H]32)c1	Tau fluor cs inconclusive, Tau ThT inhib inconclusive (no result: KDM4E inh)
COc1ccc(N2C(=O)C(Cl)=C(Nc3ccccc3OC)C2=O)cc1	Tau fluor cs inconclusive, Tau FP inhib inconclusive, Tau ThT inhib inconclusive
N=C1S/C(=C\c2ccco2)C(=O)N1c1ccc2c(c1)OCO2	Tau fluor cs inconclusive, Tau ThT inhib 16µM
O=C(NCCC(c1ccccc1)c1ccccc1)c1cnccn1	none
CCCC(=O)OCCNc1cc(SCc2ccco2)c2nonc2c1[N+](=O)[O-]	Tau fluor cs 4.5µM[quencher], Tau FP inhib inconclusive, Tau ThT inhib 4µM
CCc1ccc(-c2csc(-c3c[nH]c4ccccc34)n2)cc1	none
COC(=O)CCC(=O)Nc1ccc(N=Nc2ccccc2)cc1	Tau fluor cs inconclusive, Tau ThT inhib 11.2µM
Oc1ccc(Br)cc1C=Nc1ccc(Cl)cc1	none
COc1cc(/C=C2/CC/C(=C/c3ccc(O)c(OC)c3)C2=O)ccc1O	Tau FP inhib inconclusive, KDM4E inh 11µM, Tau ThT inhib 0.89µM, TR SRC2 fluor cs inconclusive
COc1cc(C=O)c([N+](=O)[O-])cc1OC	Tau fluor cs inconclusive, Tau FP inhib 6.3µM, Tau ThT inhib 3.2µM
CN(Cc1ccccc1)S(=O)(=O)c1ccc2[nH]c3c(c2c1)CCCCC3	Tau fluor cs 3.5µM[quencher], Tau FP inhib inconclusive (no result: KDM4E inh)
Cc1ccc(NC(=O)Nc2ccc3c(c2)N(C)C(=O)CS3)cc1C	none
